{"source": "PubChem BioAssay (EPA / NIEHS)", "note": "Values joined by “and” are separate entries in the source; they are usually repeats but may differ in a detail not shown here. Equal values may be shown once. A structure can be active in one record and inactive in another. Active and inactive are the calls of the source. How the source made its calls: active means hit-call score of the fitted dose curve at least 0.9, where 1 is the maximum; inactive means score below 0.9."}
{"read-out": "Monokine induced gamma interferon (MIG), CXCL9 (gene 4283)", "assay": "BSK_SAg_MIG: BioMAP Diversity Plus: SAg Assay for Monokine induced gamma interferon (MIG) Biomarker Activity (AID 2283092)", "conditions": "primary human HUVEC with PBMC; actives raise or lower the signal", "how_it_was_run": "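Measures CXCL9 protein by ELISA in a human vascular primary-cell co-culture (umbilical vein endothelium with PBMC) 24 h after chemical addition. Activity is scored up or down from the DMSO control.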"}
{"smiles": "CCCCCCCC(=O)O", "outcome": "inactive"}
{"smiles": "OC1CCC(C2CCCCC2)CC1", "note": "(stereo not drawn)", "outcome": "inactive"}
{"smiles": "CC(C)CCCCCCOC(=O)CCCCC(=O)OCCCCCCC(C)C", "outcome": "inactive"}
{"smiles": "CCCCOCCO", "outcome": "inactive"}
{"smiles": "OC1CCCCC1", "outcome": "inactive"}
{"smiles": "CCCCCCCCC(=O)O", "outcome": "inactive"}
{"smiles": "OCCC(F)(F)C(F)(F)C(F)(F)C(F)(F)C(F)(F)C(F)(F)C(F)(F)C(F)(F)F", "AC50": "46.3 µM (active) and 43.8 µM (active)", "outcome": "inactive"}
{"smiles": "Oc1cccc(O)c1", "outcome": "inactive"}
{"smiles": "c1ccc2cc3c(ccc4ccccc43)cc2c1", "outcome": "inactive"}
{"smiles": "NCC(F)(F)C(F)(F)C(F)(F)C(F)(F)C(F)(F)C(F)(F)C(F)(F)F", "outcome": "inactive"}
{"smiles": "O=c1c(-c2ccc(O)cc2)coc2cc(O)ccc12", "outcome": "inactive"}
{"smiles": "CCc1ccc(CCOc2ccc(CC3SC(=O)NC3=O)cc2)nc1", "note": "(stereo not drawn)", "outcome": "inactive"}
{"smiles": "CCC(C)(C)C1CCC(O)CC1", "note": "(stereo not drawn)", "outcome": "inactive"}
{"smiles": "CN1CCN(c2ccccc2/C=C2\\SCCN(c3ccc(Cl)c(Cl)c3)C2=O)CC1", "outcome": "inactive"}
{"smiles": "CN(C)C=O", "outcome": "inactive"}
{"smiles": "CCCCCCCCCCCCN1CCCC1=O", "AC50": "36.8 µM (active)"}
{"smiles": "CCCCCCC(=O)O", "outcome": "inactive"}
{"smiles": "OCCC(F)(F)C(F)(F)C(F)(F)C(F)(F)C(F)(F)C(F)(F)F", "AC50": "53.2 µM (active)", "outcome": "inactive"}
{"smiles": "C=C(C)C(=O)OCCC(F)(F)C(F)(F)C(F)(F)C(F)(F)C(F)(F)C(F)(F)F", "outcome": "inactive"}
{"smiles": "COCC(C)O", "note": "(stereo not drawn)", "outcome": "inactive"}
{"smiles": "CCOC(=O)CC(O)(CC(=O)OCC)C(=O)OCC", "outcome": "inactive"}
{"smiles": "Cc1cc(CCN2CCN(c3nsc4ccccc34)CC2)cc2c1NC(=O)CC2(C)C", "AC50": "17.3 µM (active)"}
{"smiles": "CC(C)(C)c1cccc(C(C)(C)C)c1O", "outcome": "inactive"}
{"smiles": "CC(C)(C)c1cc(C(C)(C)C)c(O)c(C(C)(C)C)c1", "outcome": "inactive"}
{"smiles": "CN1CCC[C@H]1c1cccnc1", "outcome": "inactive"}
{"smiles": "CCc1nn(C2CCCCC2)c2cc(C3(C#N)CCC(C(=O)O)CC3)ccc12", "note": "(stereo not drawn)", "AC50": "28 µM (active)"}
{"smiles": "C[C@@H]1C[C@H]2[C@@H]3CCC4=CC(=O)C=C[C@]4(C)[C@@]3(F)[C@@H](O)C[C@]2(C)[C@@]1(O)C(=O)COP(=O)(O)O", "outcome": "inactive"}
{"smiles": "CC[C@H](c1ccc(O)cc1)[C@@H](CC)c1ccc(O)cc1", "AC50": "32.6 µM (active)"}
{"smiles": "CC(=O)CC(C)(C)O", "outcome": "inactive"}
{"smiles": "CCCCC(CC)COC(=O)CCCCC(=O)OCC(CC)CCCC", "note": "(stereo not drawn)", "outcome": "inactive"}
{"smiles": "CC(C)(C)CC(C)(C)c1ccc(O)c(-n2nc3ccccc3n2)c1", "outcome": "inactive"}
{"smiles": "c1ccc2c(c1)ccc1ccccc12", "outcome": "inactive"}
{"read-out": "not listed separately", "assay": "BSK_SAg_PBMCCytotoxicity: PBMC Cytotoxicity Assessment in the BioMAP Diversity Plus: SAg Assay (AID 2283093);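 further: PBMC viability measured as Alamar Blue reduction fluorescence at 546/580 nm; fitted both ways against DMSO so a hit may be loss or gain of signal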;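 on AC50: PBMC superantigen activated with SEB plus TSST-1 one hour after compound addition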", "conditions": "primary human HUVEC with PBMC", "how_it_was_run": "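Alamar Blue reduction (6 h, ex/em 546/580 nm) read after 90 h culture of PBMC pre-dosed 1 h then stimulated with SEB plus TSST-1, 20 ng/mL each. Gain or loss of signal fitted relative to DMSO.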"}
{"smiles": "CCCCCCCC(=O)O", "outcome": "inactive"}
{"smiles": "OC1CCC(C2CCCCC2)CC1", "note": "(stereo not drawn)", "outcome": "inactive"}
{"smiles": "CC(C)CCCCCCOC(=O)CCCCC(=O)OCCCCCCC(C)C", "outcome": "inactive"}
{"smiles": "CCCCOCCO", "outcome": "inactive"}
{"smiles": "OC1CCCCC1", "outcome": "inactive"}
{"smiles": "CCCCCCCCC(=O)O", "outcome": "inactive"}
{"smiles": "OCCC(F)(F)C(F)(F)C(F)(F)C(F)(F)C(F)(F)C(F)(F)C(F)(F)C(F)(F)F", "AC50": "23.4 µM (active) and 10 µM (active) and 10.8 µM (active)"}
{"smiles": "Oc1cccc(O)c1", "outcome": "inactive"}
{"smiles": "c1ccc2cc3c(ccc4ccccc43)cc2c1", "outcome": "inactive"}
{"smiles": "NCC(F)(F)C(F)(F)C(F)(F)C(F)(F)C(F)(F)C(F)(F)C(F)(F)F", "AC50": "47.2 µM (active)", "outcome": "inactive"}
{"smiles": "O=c1c(-c2ccc(O)cc2)coc2cc(O)ccc12", "outcome": "inactive"}
{"smiles": "CCc1ccc(CCOc2ccc(CC3SC(=O)NC3=O)cc2)nc1", "note": "(stereo not drawn)", "outcome": "inactive"}
{"smiles": "CCC(C)(C)C1CCC(O)CC1", "note": "(stereo not drawn)", "outcome": "inactive"}
{"smiles": "CN1CCN(c2ccccc2/C=C2\\SCCN(c3ccc(Cl)c(Cl)c3)C2=O)CC1", "AC50": "14.4 µM (active)"}
{"smiles": "CN(C)C=O", "outcome": "inactive"}
{"smiles": "CCCCCCCCCCCCN1CCCC1=O", "AC50": "33 µM (active)"}
{"smiles": "CCCCCCC(=O)O", "outcome": "inactive"}
{"smiles": "OCCC(F)(F)C(F)(F)C(F)(F)C(F)(F)C(F)(F)C(F)(F)F", "AC50": "47.7 µM (active) and 55.7 µM (active)", "outcome": "inactive"}
{"smiles": "C=C(C)C(=O)OCCC(F)(F)C(F)(F)C(F)(F)C(F)(F)C(F)(F)C(F)(F)F", "outcome": "inactive"}
{"smiles": "COCC(C)O", "note": "(stereo not drawn)", "outcome": "inactive"}
{"smiles": "CCOC(=O)CC(O)(CC(=O)OCC)C(=O)OCC", "outcome": "inactive"}
{"smiles": "Cc1cc(CCN2CCN(c3nsc4ccccc34)CC2)cc2c1NC(=O)CC2(C)C", "AC50": "13 µM (active)"}
{"smiles": "CC(C)(C)c1cccc(C(C)(C)C)c1O", "outcome": "inactive"}
{"smiles": "CC(C)(C)c1cc(C(C)(C)C)c(O)c(C(C)(C)C)c1", "outcome": "inactive"}
{"smiles": "CN1CCC[C@H]1c1cccnc1", "outcome": "inactive"}
{"smiles": "CCc1nn(C2CCCCC2)c2cc(C3(C#N)CCC(C(=O)O)CC3)ccc12", "note": "(stereo not drawn)", "outcome": "inactive"}
{"smiles": "C[C@@H]1C[C@H]2[C@@H]3CCC4=CC(=O)C=C[C@]4(C)[C@@]3(F)[C@@H](O)C[C@]2(C)[C@@]1(O)C(=O)COP(=O)(O)O", "outcome": "inactive"}
{"smiles": "CC[C@H](c1ccc(O)cc1)[C@@H](CC)c1ccc(O)cc1", "AC50": "31.1 µM (active)"}
{"smiles": "CC(=O)CC(C)(C)O", "outcome": "inactive"}
{"smiles": "CCCCC(CC)COC(=O)CCCCC(=O)OCC(CC)CCCC", "note": "(stereo not drawn)", "outcome": "inactive"}
{"smiles": "CC(C)(C)CC(C)(C)c1ccc(O)c(-n2nc3ccccc3n2)c1", "outcome": "inactive"}
{"smiles": "c1ccc2c(c1)ccc1ccccc12", "outcome": "inactive"}
